Results taken from PubChem BioAssay AID2023 (NMMLSC, 2009).
The whole screen tested about 320,000 compounds, of which about 1,100 (0.34%) were called active. The full list was thinned out, with actives kept by preference. Unmarked numbers belong to inactive results.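 Rule for the calls: active = GFP response vs DMSO above a set limit, about the screen mean plus 3 SD (cut at about 150% in these data); inconclusive = under 70 cell events counted for the yeast strain; inactive = the rest.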

Test: modulators of LAP4-GFP expression in yeast, primary screen, S. cerevisiae, multiplex flow cytometry, MLPCN library (AID 2023)
Details: 3 h, at 10 µM, stronger effect = higher value, median GFP as percent of DMSO wells

Row | Structure (SMILES) | GFP response vs DMSO
1 | O=C(CSc1ncn[nH]1)N/N=C/c1ccc(F)cc1 | 117%
2 | COc1cc(OC)cc(C(=O)NCC(=O)OCc2csc(-c3ccccc3)n2)c1 | 101%
3 | COc1cccc(NC(=O)C2CCCN(c3ncnc4c3nc3n4CCCCC3)C2)c1 (configuration not stated) | 94.5%
4 | Cc1ccc(SC(CC(=O)c2ccc(C(C)(C)C)cc2)C(=O)O)cc1 (configuration not stated) | 170% (active)
5 | COc1ccccc1N(CCOc1ccccc1)S(=O)(=O)c1ccccc1 | 103%
6 | Cc1ccc(N=Cc2c(O)cc(C)oc2=O)c(C)c1 | 100%
7 | CC1CC2=C(CC1/C=N/NC(N)=S)C(C)(C)CCC2 (configuration not stated) | 154% (active)
8 | COc1ccc(Nc2ccc([N+](=O)[O-])cn2)cn1 | 89.6%
9 | Cc1ccc(C(C[N+](=O)[O-])c2c(C)cc3ccccn23)cc1 (configuration not stated) | 97.5%
10 | C/C(N)=C(\C#N)C(=O)NCCc1ccccn1 | 87.1%
11 | COc1ccccc1C(=O)Nc1ccc(OCc2nnc3c4ccccc4c(C)nn23)cc1 | 102%
12 | CCOC(=O)c1cc2cc3ccccc3cc2oc1=O | 88.3%
13 | O=C(CC1SC(=Nc2ccccc2F)N(CCN2CCOCC2)C1=O)Nc1ccc(F)cc1F (configuration not stated) | 126%
14 | CCn1c(=S)[nH]c2cc(S(=O)(=O)N3CCOCC3)ccc21 | 89.3%
15 | S=C(NCc1ccco1)NCc1ccccc1Cl | 85.2%
16 | CCc1c(C)c2ccc(OC3CCCCC3=O)cc2oc1=O (configuration not stated) | 99.3%
17 | CC(C)C(=O)N1CC(=O)Nc2ccc(F)cc2C1c1ccc(F)cc1 (configuration not stated) | 108%
18 | COC(=O)Cn1cc(/C=C/[N+](=O)[O-])c2ccccc21 | 164% (active)
19 | CN(C)S(=O)(=O)c1cc(C(=O)Nc2ccn(C)n2)c(Cl)cc1Cl | 6410% [may fluoresce green] (active)
20 | COC(=O)c1ccc(N2CCOCC2)c(NC(=O)c2ccc(Br)o2)c1 | 84.3%
21 | CCCC(=O)Nc1ncnc2c1ncn2[C@@H]1O[C@@H]2OP(=O)(O)OC[C@H]2[C@H]1OC(=O)CCC | 103%
22 | Cn1ncc(N2CCN(S(=O)(=O)c3ccc(Br)cc3)CC2)c(Cl)c1=O | 170% (active)
23 | COc1ccc(Cn2c(-c3ccc(Cl)cc3)c[n+]3ccccc23)cc1 | 101%
24 | CCn1c(SCCC(C)C)nnc1-c1c[nH]c2ccccc12 | 169% (active)
25 | COc1ccc(Cl)cc1NC(=O)CN(C)C(=O)CCCc1c[nH]c2ccccc12 | 99.5%
26 | Cc1ccc(OCC(=O)NCCCNC(=O)c2ccco2)cc1C | 90%

Row | Structure (SMILES) | GFP response vs DMSO
27 | COc1cccc(/C=N/Nc2ncc(C(F)(F)F)cc2Cl)c1O | 184% (active)
28 | COc1ccccc1CNC(=O)CN1CCC(n2cnc3cc(F)ccc32)CC1 | 97.5%
29 | O=[N+]([O-])c1ccc(F)cc1Oc1nc(-c2cccnc2)nc2ccccc12 | 100%
30 | COc1ccc(NC(=O)C2C3C=CC(C3)C2C(=O)NCc2ccccn2)c(OC)c1 (configuration not stated) | 92.5%
31 | Cc1cccc[n+]1CC(=O)c1ccccc1 | 91.6%
32 | Nn1c(Cc2cccc3ccccc23)nnc1SCC(=O)N1CC(=O)Nc2ccccc21 | 99.1%
33 | CN(c1cccc(NC(=O)Nc2ccc(Cl)cc2)c1)S(C)(=O)=O | 107%
34 | O=C(COc1cccnc1[N+](=O)[O-])Nc1ccc(Cl)cc1F | 178% (active)
35 | CCc1nnc(SCc2cccc(F)c2)nc1CC | 152% (active)
36 | O=C(/C=C/Sc1ncn[nH]1)c1ccc(Cl)cc1 | 219% (active)
37 | Cc1ccc2nc(C)cc(N/N=C/c3ccc(F)cc3)c2c1 | 103%
38 | COc1ccc(C)cc1NC(=O)CN(C)S(=O)(=O)c1ccc2c(c1)n(C)c(=O)c(=O)n2C | 94.1%
39 | Cc1cc2ccccc2n1CCC(=O)O | 154% (active)
40 | COc1ccccc1CNC(=O)CNC(=O)c1cn(-c2ccccc2OC)c(=O)c2ccccc12 | 95.4%
41 | Cc1onc(NC(=O)c2ccc([N+](=O)[O-])o2)c1Br | 116%
42 | Cc1cccc(NC(=O)c2ccc([N+](=O)[O-])o2)c1 | 151% (active)
43 | O=C(NC1CCCC1)C(=O)c1c[nH]c2ccccc12 | 100%
44 | O=C(CN1C(=O)NC2(CCCC2)C1=O)NCC1CCCO1 (configuration not stated) | 104%
45 | CCC1Sc2ccc(S(=O)(=O)CCC(=O)NCc3cccs3)cc2NC1=O (configuration not stated) | 106%
46 | Oc1c(Cl)cc(Cl)c(Cl)c1Cc1c(O)c(Cl)cc(Cl)c1Cl | 174% (active)
47 | CCc1noc(C)c1C(=O)N1CCCSC1=Nc1ccccc1OC | 101%
48 | COc1ccc(C)cc1NC(=O)CSc1cccc[n+]1[O-] | 99.3%
49 | CN(c1ccccc1)c1ccc(/C=c2\s/c(=C(/C#N)C(=O)C(C)(C)C)n(Cc3ccco3)c2=O)cc1 | 377% (active)
50 | CN/C(=C\[N+](=O)[O-])NCCSCc1csc(CN(C)C)n1 | 95.9%
51 | Cc1ccc(C(=O)NNC(=O)C(C)Oc2ccc3ccccc3c2)o1 (configuration not stated) | 104%
52 | Nc1cc(N)nc(SCc2cccc(F)c2)n1 | 97.2%

Row | Structure (SMILES) | GFP response vs DMSO
53 | CC[C@@H](C)[C@@H]1CN([C@@H](C)CN2CCC[C@H]2CN2C(N)=NC[C@H]2C(C)C)C(=N)N1CCc1ccc(Cl)c(Cl)c1 | 102%
54 | CCOCc1c(C(=O)N2CCN(Cc3ccc(Br)s3)CC2)oc2ccccc12 | 102%
55 | COc1ccc(S(=O)(=O)N2CCN(CC(=O)N3CCOCC3)CC2)cc1OC | 95%
56 | COC(=O)c1cc(S(=O)(=O)NC2CCN(Cc3ccccc3)CC2)cn1C | 95.7%
57 | COc1ccc(-c2nn(-c3ccccc3)cc2/C=N/Nc2ccccn2)cc1OC | 96.4%
58 | Cc1cccc(C)c1NC(=O)CN(C)C(=O)CCC(=O)c1ccccc1 | 104%
59 | COc1ccc(CN2CN(C3CCCC3)CSC2=S)cc1 | 98.2%
60 | CCCn1nc(C(=O)NNC(=O)CCOc2ccccc2OCC)c2ccccc2c1=O | 217% (active)
61 | CNS(=O)(=O)c1cccc(C(=O)OCCCC(=O)c2ccccc2)c1 | 100%
62 | CCCc1[nH]nc2c1C(c1ccc(Br)s1)C(C#N)=C(N)O2 (configuration not stated) | 152% (active)
63 | CCC(=C/c1sc2ccc3ccccc3c2[n+]1C)/C=C1\Sc2ccc3ccccc3c2N1C | 283% (active)
64 | CC1(C)CC(=O)C2=C(C1)N=C1SCCC(=O)N1C2c1ccc(C(F)(F)F)cc1 (configuration not stated) | 98.2%
65 | CC(NC(=O)C1CCCN(S(=O)(=O)c2ccc(-n3cnnn3)cc2)C1)c1ccc(F)cc1 (configuration not stated) | 83.4%
66 | O=[N+]([O-])c1ccc(S(=O)(=O)Nc2cccc(-c3ccc(N4CCCC4)nn3)c2)cc1 | 100%
67 | NC(N)=N/N=C/c1ccc(OCc2ccc(Cl)cc2Cl)cc1 | 160% (active)
68 | CCN(c1ccccc1)S(=O)(=O)c1cc2c(cc1C)n(C)c(=O)c(=O)n2C | 99.4%
69 | CC(=O)Nc1ccc(NC(=O)COC(=O)C2CCC(C(C)(C)C)CC2)cc1 (configuration not stated) | 107%
70 | Cc1noc(C)c1S(=O)(=O)N(C)Cc1ccccc1 | 91.9%
71 | Cc1ccc(C(=O)N2CCCC(c3ccccc3)=N2)cc1 | 107%
72 | O=C(Nc1nnc(-c2ccc(Cl)cc2)o1)c1ccccc1Br | 159% (active)
73 | CCOc1ccc(CCNC(=O)CN2C(=O)NC3(CCc4ccccc43)C2=O)cc1OCC (configuration not stated) | 98.4%
74 | Cc1cc(NC(=O)CCN2CCN(Cc3ccccc3)CC2)ccc1Br | 83.3%
75 | CC(C)c1ccc(NC(=O)C2CCCN(S(=O)(=O)c3cccnc3)C2)cc1 (configuration not stated) | 94.4%
76 | CC(CCc1ccc(O)cc1)NCc1ccc(Cl)cc1Cl (configuration not stated) | 99.7%
77 | CCc1ccccc1NC(=O)c1cc(-c2ccc3c(c2)OCO3)on1 | 93.6%
78 | CCN1/C(=C\c2ccc3ccccc3[n+]2CC)Sc2cc(C)ccc21 | 501% [may fluoresce green] (active)

Row | Structure (SMILES) | GFP response vs DMSO
79 | O=C(Nc1cc(-c2ccccc2)nn1-c1ccccc1F)c1ccc([N+](=O)[O-])cc1 | 134%
80 | COc1cccc(C(=O)Nc2nc3ccc(S(C)(=O)=O)cc3s2)c1 | 103%
81 | COC(=O)c1cn(CC(=O)NCc2cccs2)c2ccccc12 | 95%
82 | COc1ccc(CN2CN(C(C)C)CSC2=S)cc1 | 162% (active)
83 | O=S(=O)(c1ccc2ccccc2c1)N1CCN(S(=O)(=O)N2CCOCC2)CC1 | 87%
84 | CCCCNc1c(-c2ccc(OC)c(Sc3ccc(OC)cc3)c2)nc2ccc(Cl)cn12 | 141%
85 | C[n+]1ccc(/C=C/c2c[nH]c3ccccc23)cc1 | 214% (active)
86 | CC(=O)Nc1ccc(N2C(=O)CC(Sc3nccc(C)n3)C2=O)cc1 (configuration not stated) | 89.5%
87 | C=CCC1(CC=C)CCCN1C(=O)CC1C(=O)NCCN1Cc1ccccc1OC (configuration not stated) | 93%
88 | CCOC(=O)N1CCN(S(=O)(=O)c2ccc(Br)cc2)CC1 | 108%
89 | O=C(c1ccccc1)c1ccc(C(=O)N2CCN(c3ccccc3)CC2)cc1 | 78.1%
90 | CCN(CC)c1ccc(S(=O)(=O)N2CCCCC2)cc1NC(=O)C1=COCCO1 | 99.6%
91 | Cc1cc(=O)n2nc(N3CCCC(C(=O)NCCC4=CCCCC4)C3)sc2n1 (configuration not stated) | 196% (active)
92 | COc1ccc(C2(c3ccc(OC)cc3)NC(=O)N(CC(=O)Nc3cc(C)on3)C2=O)cc1 | 92.2%
93 | CCOC(=O)/C=c1\s/c(=C\c2ccc(C#N)cc2)c(=O)n1CC(=O)Nc1cccc(C)c1C | 96.9%
94 | COc1cccc(NC(=O)COc2cccnc2[N+](=O)[O-])c1 | 94.7%
95 | O=C(O)C1OC(C(=O)O)C2C1C(F)(F)C2(F)F (configuration not stated) | 99.4%
96 | CC(C)=NN1C(=O)c2ccccc2NC1(C)C | 103%
97 | COc1ccc([C@H]2CC(=O)C=C(/C=C/c3ccccc3)C2)cc1 | 115%
98 | CC(C(=O)Nc1ccccc1-c1ccccc1)N1CCOCC1 (configuration not stated) | 100%
99 | O=C(Nc1ccon1)c1nc[nH]c1C(=O)NCc1ccccc1 | 94.7%
100 | C#CCOCCOCCOCCNc1nc(N2CCN(C(=O)CCCCCCCCCCNC(=O)Cn3cc(CCCCCN)nn3)CC2)nc(N2CCN(C(=O)CCCCCCCCCCNC(=O)[C@H](CO)n3cc(CCCSC)nn3)CC2)n1 | 118%
101 | Cc1ccc(-n2cnc3ncnc(-c4ccccc4)c32)cc1 | 102%
102 | CCOc1ccc(/C=N/NC(N)=S)cc1 | 109%
